The record followed here is PubChem BioAssay (Tox21).

Unmarked numbers belong to inactive results. Records with an inconclusive call do not appear. Activity calls are given as the source filed them. Unless noted, calls follow the shape of the full dose curve.

Experiment [1] can be described thus: Nuclear factor erythroid 2-related factor 2/antioxidant responsive element (Nrf2/ARE) small molecule agonists: qHTS cell viability counter screen in human keratinocytes (AID 1919968; active = well fitted curve in the direction sought with a large enough effect in the repeat runs; an effect the other way counts as inactive or inconclusive; also: nearly all actives have a fitted effect of over 55% in size; also: potency is read from the fitted curve at half-maximal effect). The essentials: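 In human HaCaT keratinocytes stably expressing an ARE-driven luciferase, compound exposure lasted 23 h at 37 C under 5% CO2. Viable cells are quantified with a protease-based fluorogenic reagent (CellTiter-Fluor) read 1 h after addition.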

The target of experiment [2] is Gonadotropin-releasing hormone receptor (Homo sapiens) (UniProt P30968). As to the kind of experiment: Human gonadotropin-releasing hormone receptor (GnRHR) small molecule agonists, calcium flux assay in GnRHR-HEK293 cells (AID 1920063). Also: nearly all actives have a fitted effect of over 35% in size. Summed up:
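Intracellular calcium rise is the read-out: engineered human GnRHR HEK293 cells, dye-loaded, are exposed to DMSO-dissolved compounds and fluorescence at Ex/Em 480/540 is tracked for 3 min.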

Experiment [3] deals with KiSS-1 receptor (Homo sapiens) (UniProt Q969F8). As to the kind of experiment: Human kisspeptin (KISS1R) small molecule agonists, calcium flux assay in KISS1R-HEK293 cells (AID 1920064; active = well fitted curve in the direction sought with a large enough effect in the repeat runs; an effect the other way counts as inactive or inconclusive). The essentials: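 Concentration-response testing used 15 concentrations in triplicate on human KISS1R-expressing HEK293 cells. Calcium-dependent fluorescence (Ex/Em 480/540) was followed kinetically for 3 min after compound transfer.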
KiSS-1 receptor (Homo sapiens), sequence (Q969F8 whole entry, looked up): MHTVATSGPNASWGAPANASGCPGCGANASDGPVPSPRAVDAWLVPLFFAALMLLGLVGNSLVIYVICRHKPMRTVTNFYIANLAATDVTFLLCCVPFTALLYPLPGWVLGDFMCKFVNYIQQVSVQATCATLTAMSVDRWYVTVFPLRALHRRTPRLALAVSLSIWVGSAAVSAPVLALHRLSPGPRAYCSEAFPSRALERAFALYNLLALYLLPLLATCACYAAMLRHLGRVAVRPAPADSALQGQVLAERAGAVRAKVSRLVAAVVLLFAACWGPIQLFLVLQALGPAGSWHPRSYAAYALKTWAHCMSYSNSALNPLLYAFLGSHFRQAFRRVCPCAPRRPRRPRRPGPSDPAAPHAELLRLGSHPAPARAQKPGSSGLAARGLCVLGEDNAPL
On the technique in general: Calcium flux is commonly read through the fluorescence of an indicator in the cells.

Experiment [4] in a line: G protein-coupled receptor (GPCR) small molecule agonists, calcium flux assay: HEK293 wild type cell line counter screen (AID 1920065). The essentials:
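Fluorescence intensity signals activation. After overnight (18 h) culture and a 1 h calcium dye load at 37 C, compounds are added by pin tool and the plate read at 480/540 nm for 3 min in 1 s steps.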

Experiment [5] is described as follows: p53 small molecule agonists, cell-based qHTS assay with human liver microsomes: qHTS cell viability counter screen (AID 1963579). Also: nearly all actives have a fitted effect of over 45% in size. Also: potency is read from the fitted curve at half-maximal effect. Summed up:
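Cytotoxicity counter screen: p53RE-bla, 4,000 cells/well; 5 h settle, 37 C/5% CO2; cpd + HLM 0.5 mg/mL + NADPH 0.5 mg/mL (final); 16 h, 37 C; CellTiter-Glo, 30 min RT, luminescence.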
For orientation: qHTS replaces the single test concentration by a dilution series.

The target of experiment [6] is 5-hydroxytryptamine receptor 2A (Homo sapiens) (UniProt P28223). As to the kind of experiment: 5-hydroxytryptamine receptor 2A (HTR2A) small molecule antagonists, cell-based qHTS assay (AID 1963586). Also: nearly all actives have a fitted effect of over 45% in size. Also: potency is read from the fitted curve at half-maximal effect. Summed up: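 CHO cells stably expressing human HTR2A were plated for 18 h at 37 C, then loaded with calcium dye for 1 h. Compounds were preincubated 5 min at room temperature before DOI (4 nM solution) was added. Kinetic fluorescence was read for 3 min.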
5-hydroxytryptamine receptor 2A (Homo sapiens), sequence (P28223 whole entry, looked up): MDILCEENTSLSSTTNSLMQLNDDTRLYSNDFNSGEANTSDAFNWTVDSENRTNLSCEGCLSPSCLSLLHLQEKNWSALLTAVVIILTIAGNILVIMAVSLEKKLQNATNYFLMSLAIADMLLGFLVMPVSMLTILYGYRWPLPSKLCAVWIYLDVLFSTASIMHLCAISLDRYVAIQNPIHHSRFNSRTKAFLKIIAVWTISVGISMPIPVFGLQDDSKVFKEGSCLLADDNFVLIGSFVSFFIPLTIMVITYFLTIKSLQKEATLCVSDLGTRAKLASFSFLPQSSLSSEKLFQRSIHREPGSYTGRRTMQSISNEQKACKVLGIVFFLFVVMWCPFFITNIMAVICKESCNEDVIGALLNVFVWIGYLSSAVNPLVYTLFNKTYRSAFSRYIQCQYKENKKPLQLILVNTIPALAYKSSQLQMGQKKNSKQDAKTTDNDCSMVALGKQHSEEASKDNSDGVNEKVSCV

For experiment [7] the target is unchanged. The experiment in a line: 5-hydroxytryptamine receptor 2A (HTR2A) small molecule agonists, cell-based qHTS assay (AID 1963587). Also: nearly all actives have a fitted effect of over 30% in size. The essentials: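 HTR2A-CHO cells, plated 18 h at 37 C/5% CO2, dye-loaded 1 h at 37 C; compounds in DMSO added by pin tool (agonist mode). Intracellular calcium flux read as kinetic fluorescence on FDSS over 2 min at 1 s intervals.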

Experiment [8] has as its target Muscarinic acetylcholine receptor M1 (Homo sapiens) (UniProt P11229). As to the kind of experiment: Cholinergic receptor muscarinic 1 (CHRM1) small molecule antagonists, cell-based qHTS assay (AID 1963588). Also: nearly all actives have a fitted effect of over 40% in size. Summed up:
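Compounds were tested at 15 concentrations in three independent runs. Dye-loaded CHRM1-CHO cells were exposed 5 min at room temperature before stimulation by acetylcholine added at 50nM. Intracellular calcium was read kinetically on FDSS for 3 min.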

The target in experiment [9] is Beta-2 adrenergic receptor (Homo sapiens) (UniProt P07550). The experiment in a line: Adrenergic beta2 receptor (ADRB2) small molecule antagonists, cell-based qHTS assay (AID 1963592). Also: series mostly up to about 92 µM; nearly all actives have a fitted effect of over 50% in size. The essentials:
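Assay format: CHO-ADRB2 cells, 18-20hr seeding at 37C/5% CO2, then compound plus 1nM isoproterenol agonist mix for 0.5hr RT. Homogeneous time-resolved fluorescence cAMP detection after 1hr, expressed as 665/615 nm ratio.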

Experiment [10] shares this target. As to the kind of experiment: Adrenergic beta2 receptor (ADRB2) small molecule agonists, cell-based qHTS assay (AID 1963593).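 Also: CHO cells stably overexpressing human ADRB2.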 The essentials: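 CHO cells stably over-expressing ADRB2 were plated overnight at 37C, then dosed with compounds plus a stimulation mix containing 100uM IBMX and 25uM Ro-20-1724 for 0.5hr at room temperature. cAMP was measured by HTRF competition, 1hr.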

In experiment [11] the target is D(2) dopamine receptor (Homo sapiens) (UniProt P14416). The experiment in a line: Dopamine D2 receptor (DRD2) small molecule antagonists, cell-based qHTS assay (AID 1963595; active = well fitted inhibition curve with a large enough effect in the signal ratio in the repeat runs, with a control signal flat; the % refers to the signal ratio). The essentials: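 Antagonist mode in DRD2-HEK293 cells: after compound addition with 0.1 mM Ro20-1724, cells received quinpirole (12 nM) and NKH477 (200 nM) for 30 min at room temperature; HTRF cAMP read after 1 h detection.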
D(2) dopamine receptor (Homo sapiens), sequence (P14416 whole entry, looked up): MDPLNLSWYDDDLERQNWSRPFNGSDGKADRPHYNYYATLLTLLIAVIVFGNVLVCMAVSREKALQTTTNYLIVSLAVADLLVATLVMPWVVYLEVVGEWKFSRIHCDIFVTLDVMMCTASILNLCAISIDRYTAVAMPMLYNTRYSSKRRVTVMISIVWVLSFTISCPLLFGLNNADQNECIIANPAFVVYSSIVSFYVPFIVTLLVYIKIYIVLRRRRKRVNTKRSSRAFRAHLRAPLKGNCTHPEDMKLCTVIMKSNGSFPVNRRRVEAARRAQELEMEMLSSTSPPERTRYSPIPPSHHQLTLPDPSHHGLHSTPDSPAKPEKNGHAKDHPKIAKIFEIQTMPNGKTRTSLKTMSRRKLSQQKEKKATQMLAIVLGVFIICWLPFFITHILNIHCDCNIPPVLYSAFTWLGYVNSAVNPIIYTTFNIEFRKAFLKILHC

Experiment [12] concerns the target Muscarinic acetylcholine receptor M1 (Homo sapiens) (UniProt P11229). The experiment in a line: Cholinergic receptor muscarinic 1 (CHRM1) small molecule agonists, cell-based qHTS assay (AID 1963589). Also: nearly all actives have a fitted effect of over 35% in size. Summed up: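 Fluorescent calcium dye reports M1 activation in stably transfected CHO cells. Compounds, 15 concentrations, added after 1 h dye loading at 37 C; kinetic reading at 1 sec intervals.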

Experiment [13] can be described thus: p53 small molecule agonists, cell-based qHTS assay with rat liver microsomes: qHTS cell viability counter screen (AID 1963580). Also: nearly all actives have a fitted effect of over 45% in size. The essentials: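 Luminescent ATP readout (CellTiter-Glo, 30 min at room temperature) reports viability of p53RE-bla HCT-116 cells after 16 h at 37 C with test compounds under metabolic activation by rat liver microsomes and NADPH at 0.5 mg/mL final each.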

The nature of experiment [14]: cAMP Responsive Elements (CRE) small molecule antagonists, cell-based qHTS assay (AID 1963591; active = well fitted inhibition curve with a large enough effect in the signal ratio in the repeat runs, not every such curve was filed as active; the % refers to the signal ratio). The essentials:
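Stimulation used NKH477 at a final 0.25 uM for 3 h in compound-treated CRE-bla HEK293T cells, seeded 18 h beforehand. Reporter activity was measured with LiveBLAzer B/G FRET substrate after 2 h at room temperature.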

The target in experiment [15] is D(2) dopamine receptor (Homo sapiens) (UniProt P14416). As to the kind of experiment: Dopamine D2 receptor (DRD2) small molecule agonists, cell-based qHTS assay (AID 1963594). Also: nearly all actives have a fitted effect of over 35% in size. The essentials:
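HEK293 cells stably expressing DRD2 were cultured 24 h at 37 C, then given Ro20-1724 (0.1 mM final) and compounds for 10 min at room temperature. NKH477 (200nM) was then added for 30 min. cAMP was read by HTRF.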

The nature of experiment [16]: p53 small molecule agonists, cell-based qHTS assay: qHTS cell viability counter screen (AID 1963581). Also: nearly all actives have a fitted effect of over 45% in size. The essentials: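 Luminescence from CellTiter-Glo, reflecting ATP content, serves as the cytotoxicity measure; it is taken after the 2 h reporter substrate step in HCT-116 p53RE-bla cells dosed for 16 h at 37 C.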
The nature of experiment [17]: cAMP Responsive Elements (CRE) small molecule agonists, cell-based qHTS assay (AID 1963590). Summed up:
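Compound exposure lasted 3 h at 37 C/5% CO2 in CRE-bla HEK 293T cells grown in assay medium with 10% dialyzed FBS and 25 mM HEPES. Reporter signal came from LiveBLAzer B/G FRET substrate, 2 h, room temperature.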
% is scaled to controls: 0 for no effect and ±100 for the full control effect.

Gonadotropin-releasing hormone receptor (Homo sapiens), sequence (P30968 whole entry, looked up): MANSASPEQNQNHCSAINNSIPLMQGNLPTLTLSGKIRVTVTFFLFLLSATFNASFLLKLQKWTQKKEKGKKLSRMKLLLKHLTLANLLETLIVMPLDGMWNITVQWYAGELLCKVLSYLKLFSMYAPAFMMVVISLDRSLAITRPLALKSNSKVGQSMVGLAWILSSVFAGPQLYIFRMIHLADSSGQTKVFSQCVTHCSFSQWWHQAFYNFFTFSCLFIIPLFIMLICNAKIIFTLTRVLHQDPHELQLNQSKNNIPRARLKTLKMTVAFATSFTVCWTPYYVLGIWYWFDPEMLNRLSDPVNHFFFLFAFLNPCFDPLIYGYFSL
Beta-2 adrenergic receptor (Homo sapiens), sequence (P07550 whole entry, looked up): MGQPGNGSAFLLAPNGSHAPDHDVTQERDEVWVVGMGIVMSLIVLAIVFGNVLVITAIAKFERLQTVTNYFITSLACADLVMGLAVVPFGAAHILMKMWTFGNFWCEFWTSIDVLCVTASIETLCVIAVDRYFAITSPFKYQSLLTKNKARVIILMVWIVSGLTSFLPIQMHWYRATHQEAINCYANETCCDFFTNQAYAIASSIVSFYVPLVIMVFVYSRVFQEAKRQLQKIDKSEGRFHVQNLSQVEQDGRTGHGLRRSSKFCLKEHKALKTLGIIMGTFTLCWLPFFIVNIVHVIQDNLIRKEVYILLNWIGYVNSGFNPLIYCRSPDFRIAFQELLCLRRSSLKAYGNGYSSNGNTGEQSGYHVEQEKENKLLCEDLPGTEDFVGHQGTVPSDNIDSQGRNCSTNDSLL
Muscarinic acetylcholine receptor M1 (Homo sapiens), sequence (P11229 whole entry, looked up): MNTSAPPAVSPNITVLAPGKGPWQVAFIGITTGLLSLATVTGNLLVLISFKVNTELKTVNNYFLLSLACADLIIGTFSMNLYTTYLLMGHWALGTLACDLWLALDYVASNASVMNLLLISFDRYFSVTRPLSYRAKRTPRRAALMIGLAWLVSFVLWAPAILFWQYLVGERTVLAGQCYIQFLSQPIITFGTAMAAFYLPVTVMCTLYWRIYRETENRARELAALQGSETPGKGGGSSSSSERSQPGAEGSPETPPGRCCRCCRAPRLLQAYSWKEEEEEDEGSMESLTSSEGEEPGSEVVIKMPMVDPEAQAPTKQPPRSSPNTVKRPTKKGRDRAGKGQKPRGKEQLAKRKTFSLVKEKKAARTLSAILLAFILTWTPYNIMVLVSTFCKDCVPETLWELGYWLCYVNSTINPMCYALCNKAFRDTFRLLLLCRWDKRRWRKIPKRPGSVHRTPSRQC

Regarding `NC(=O)N(O)[C@@H]1COc2cc(OCc3ccccc3)ccc21`, the Potency entry in experiment [1], in [2], in experiment [3], in [4], in experiment [5] and in experiment [6] was “inactive” throughout. For the same molecule, the Potency result in experiment [7], in experiment [8], in experiment [9], in experiment [10] and in experiment [11] was “inactive” throughout.
Turning to `CCCCCCCCCC[N+](C)(CCCCCCCCCC)CCC[Si](OC)(OC)OC`, the Potency in [1] is 21.7 µM (active); in experiment [5], 36.3 µM (active). Also, the Potency result in experiment [2], in experiment [3], in experiment [4], in [6], in experiment [7] and in experiment [8] was “inactive” in each case. Also, the Potency entry in experiment [12] and in [9] was “inactive” each time.
Turning to `OCCCCCCCCCCCCBr`, the Potency result in experiment [1], in [2], in experiment [3], in [4], in [5] and in experiment [13] was “inactive” in each case. Besides, the Potency entry in experiment [6], in [7], in experiment [8], in experiment [12], in [14] and in experiment [9] was “inactive” in each case. For the same molecule, in experiment [15], the Potency result was “inactive”.
Consider `Cc1c(N)cccc1N`, for which the Potency result in experiment [1], in experiment [2], in experiment [3], in experiment [4], in [5] and in [13] was “inactive” each time. The Potency result in experiment [16], in experiment [6], in experiment [7], in experiment [12], in experiment [17] and in [15] was “inactive” throughout. Moreover, the Potency entry in [11] is “inactive”.
Take `Cc1nnc(SCC2=C(C(=O)O)N3C(=O)[C@@H](NC(=O)Cn4cnnn4)[C@H]3SC2)s1`: the Potency result in [1], in experiment [2], in experiment [3], in [4], in experiment [5] and in [16] was “inactive” in each case. Moreover, the Potency entry in [6], in experiment [7], in experiment [8], in experiment [12], in experiment [17] and in [14] was “inactive” in each case. The Potency result in experiment [9], in experiment [10], in experiment [15] and in experiment [11] was “inactive” each time.
Take `CCC(Cl)CC(Cl)C(Cl)C(Cl)C(Cl)C(C)Cl` (stereo not drawn): the activity change, negative = cytotoxicity in experiment [1] was 2.55% [at 19 µM]; in experiment [13], -14% [at 13.5 µM]; in experiment [16], -23.5% [at 13.5 µM]. In addition, the activity change in experiment [2] was -1.19% [at 11.8 µM, active compounds read high]. Moreover, the activation in [3] is -1.96% [at 15.8 µM]; in experiment [4] it was 0.622% [at 11.8 µM]; in experiment [7], -1.32% [at 15.9 µM]; in experiment [12] it was -0.121% [at 15.8 µM]; in [15] it was -1.17% [at 19 µM]. Moreover, the activity, negative = inhibition was -18.7% [at 12.7 µM] in [6] and -3.76% [at 12.6 µM] in [8]. Besides, the activity change, negative = inhibition in [14] is 6.46% [at 18.9 µM]; in [9], -8.4% [at 19 µM]; in experiment [11], -0.674% [at 18.9 µM].
Turning to `CC(C)(C)C1=CC(=O)C=C(C(C)(C)C)C1=O`, the Potency result in experiment [1], in experiment [2], in experiment [3], in [4], in [5] and in experiment [13] was “inactive” each time. The Potency result in experiment [16], in experiment [6], in experiment [7], in [12], in experiment [17] and in [14] was “inactive” each time. For the same molecule, the Potency result in [9], in [15] and in experiment [11] was “inactive” throughout.
For `Brc1ccccc1-c1ccccc1`, the Potency result in experiment [1], in [2], in experiment [3], in [4], in [5] and in experiment [8] was “inactive” in each case. Also, the Potency result in experiment [12], in experiment [17], in experiment [14] and in experiment [11] was “inactive” throughout. In addition, the Potency in experiment [6] is 17.8 µM (active).
